Several values for one entry are separate records, joined by “and”; a condition that tells them apart may be missing. Identical values can stand only once. Screen size: about 5,500 compounds; about 2,000 (36%) were called active. Another 18% or so got no clear call; they are omitted. No stated cut-off is given here; in the data, active means normalized growth mostly below about 0.91 (no sharp cut-off); inconclusive means no clear call, values can overlap the other calls; inactive means mostly above about 0.92. The list shows a part of the results.
Assay: chemical genetic growth profiling, strain panel (AID 1159580);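 further: tested at 20 µM; growth read once vehicle control cultures reached saturation at 30 °C; 1 = growth at the plate median or of vehicle wells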
Settings: S. cerevisiae deletion strains, growth OD

Measured: normalized growth

CN1CCCCC1c1ccc(-c2cccnc2)nc1 (stereo not given)
inactive: locus YAL013W, strain DEP1, stronger effect = lower value 1.01 | locus YAL021C, strain ccr4, stronger effect = lower value 0.987 | locus YAL026C, strain drs2, stronger effect = lower value 0.965 | locus YAL030W, strain snc1, stronger effect = lower value 0.984 | locus YBL061C, strain skt5, stronger effect = lower value 0.975 | locus YBR009C, strain hhf1, stronger effect = lower value 0.938 | locus YBR021W, strain FUR4, stronger effect = lower value 1.1 | locus YBR023C, strain chs3, stronger effect = lower value 0.99 | locus YBR171W, strain sec66, stronger effect = lower value 0.971 | locus YBR229C, strain ROT2, stronger effect = lower value 1.02 | locus YBR231C, strain swc5, stronger effect = lower value 0.982 | locus YBR279W, strain paf1, stronger effect = lower value 0.984 | locus YCL011C, strain gbp2, stronger effect = lower value 0.964 | locus YCL016C, strain dcc1, stronger effect = lower value 0.997 | locus YCL029C, strain bik1, stronger effect = lower value 0.97 | locus YCL061C, strain MRC1, stronger effect = lower value 0.98 | locus YCL069W, strain vba3, stronger effect = lower value 0.979 | locus YCR088W, strain abp1, stronger effect = lower value 0.994 | locus YDL005C, strain med2, stronger effect = lower value 0.964 | locus YDL035C, strain GPR1, stronger effect = lower value 1.01 | locus YDL040C, strain nat1, stronger effect = lower value 0.983 | locus YDL074C, strain BRE1, stronger effect = lower value 1.01 | locus YDL101C, strain DUN1, stronger effect = lower value 1.02 | locus YDL134C, strain PPH21, stronger effect = lower value 1.1 | locus YDL185W, strain tfp1, stronger effect = lower value 0.959 | locus YDL192W, strain arf1, stronger effect = lower value 0.983 | locus YDR001C, strain nth1, stronger effect = lower value 0.962 | locus YDR069C, strain doa4, stronger effect = lower value 0.962 | locus YDR101C, strain arx1, stronger effect = lower value 0.999 | locus YDR137W, strain rgp1, stronger effect = lower value 0.975 | locus YDR150W, strain NUM1, stronger effect = lower value 1.01 | locus YDR159W, strain sac3, stronger effect = lower value 0.927 | locus YDR162C, strain NBP2, stronger effect = lower value 1.07 | locus YDR195W, strain ref2 0.929 | locus YDR297W, strain sur2, stronger effect = lower value 0.967 | locus YDR318W, strain mcm21, stronger effect = lower value 1 | locus YDR334W, strain swr1, stronger effect = lower value 0.971 | locus YDR335W, strain msn5, stronger effect = lower value 0.99 | locus YDR388W, stronger effect = lower value 0.997 | locus YDR392W, strain spt3, stronger effect = lower value 0.874 | locus YDR502C, strain sam2, stronger effect = lower value 1.01 | locus YEL003W, strain gim4, stronger effect = lower value 0.979 | locus YEL037C, strain rad23, stronger effect = lower value 0.985 | locus YEL061C, strain CIN8 (second series), stronger effect = lower value 0.97 | locus YEL061C, strain CIN8, stronger effect = lower value 1.01 | locus YER015W, strain faa2, stronger effect = lower value 0.965 | locus YER016W, strain bim1, stronger effect = lower value 0.994 | locus YER110C, stronger effect = lower value 1 | locus YER111C, strain swi4, stronger effect = lower value 0.974 | locus YER155C, strain BEM2 (second series), stronger effect = lower value 0.971 | locus YER155C, strain BEM2, stronger effect = lower value 1.01 | locus YER167W, strain BCK2, stronger effect = lower value 1.03 | locus YFR010W, strain ubp6, stronger effect = lower value 0.969 | locus YGL078C, strain dbp3, stronger effect = lower value 0.996 | locus YGL086W, strain mad1, stronger effect = lower value 1.03 | locus YGL167C, strain pmr1, stronger effect = lower value 0.956 | locus YGL173C, strain kem1, stronger effect = lower value 0.973 | locus YGL227W, strain vid30, stronger effect = lower value 0.97 | locus YGL240W, strain doc1, stronger effect = lower value 0.965 | locus YGL248W, strain PDE1, stronger effect = lower value 1.01 | locus YGL253W, strain hxk2, stronger effect = lower value 0.992 | locus YGR135W, strain pre9, stronger effect = lower value 0.981 | locus YGR229C, strain SMI1, stronger effect = lower value 1.08 | locus YGR252W, strain gcn5, stronger effect = lower value 1.05 | locus YHR013C, strain ard1, stronger effect = lower value 0.929 | locus YHR027C, strain rpn1, stronger effect = lower value 0.984 | locus YHR030C, strain SLT2, stronger effect = lower value 0.995 and 1 | locus YHR079C, strain IRE1 (second series), stronger effect = lower value 0.998 | locus YHR079C, strain IRE1, stronger effect = lower value 0.988 | locus YHR094C, strain hxt1, stronger effect = lower value 1.02 | locus YHR129C, strain ARP1, stronger effect = lower value 1.02 | locus YHR142W, strain chs7, stronger effect = lower value 1 | locus YHR200W, strain rpn10, stronger effect = lower value 0.984 | locus YIL066C, strain RNR3, stronger effect = lower value 1.05 | locus YIL073C, strain SPO22, stronger effect = lower value 1.02 | locus YIL125W, strain kgd1, stronger effect = lower value 0.998 | locus YIR030C, strain dcg1, stronger effect = lower value 0.995 | locus YJL092W, strain hpr5, stronger effect = lower value 0.985 | locus YJL095W, strain BCK1 (second series), stronger effect = lower value 0.998 | locus YJL095W, strain BCK1, stronger effect = lower value 1.07 and 1.03 | locus YJL115W, strain asf1, stronger effect = lower value 0.991 | locus YJL129C, strain trk1, stronger effect = lower value 0.983 | locus YJL134W, strain LCB3, stronger effect = lower value 0.996 | locus YJL154C, strain vps35, stronger effect = lower value 0.994 | locus YJL164C, strain tpk1, stronger effect = lower value 1.02 | locus YJL166W, strain qcr8, stronger effect = lower value 0.983 | locus YJL168C, strain set2, stronger effect = lower value 0.996 | locus YJL187C, strain SWE1 (second series), stronger effect = lower value 1.04 | locus YJL187C, strain SWE1, stronger effect = lower value 0.979 | locus YJR043C, strain POL32, stronger effect = lower value 1.04 | locus YJR066W, strain TOR1, stronger effect = lower value 0.951 | locus YKL009W, strain mrt4, stronger effect = lower value 0.986 | locus YKL068W, stronger effect = lower value 0.997 | locus YKL085W, strain MDH1 (second series), stronger effect = lower value 1.01 | locus YKL085W, strain MDH1, stronger effect = lower value 1.01 | locus YKL160W, strain elf1, stronger effect = lower value 1.01 | locus YKL190W, strain CNB1, stronger effect = lower value 1.02 | locus YKR001C, strain vps1, stronger effect = lower value 0.996 | locus YKR026C, strain gcn3, stronger effect = lower value 0.967 | locus YKR091W, strain srl3, stronger effect = lower value 0.969 | locus YLL001W, strain dnm1, stronger effect = lower value 1 | locus YLL026W, stronger effect = lower value 1 | locus YLL041C, strain sdh2, stronger effect = lower value 0.991 | locus YLR027C, strain aat2, stronger effect = lower value 0.979 | locus YLR039C, strain RIC1, stronger effect = lower value 1.07 | locus YLR058C, strain SHM2, stronger effect = lower value 1.02 | locus YLR102C, strain apc9, stronger effect = lower value 0.999 | locus YLR113W, strain HOG1, stronger effect = lower value 1.03 | locus YLR221C, strain rsa3, stronger effect = lower value 0.994 | locus YLR258W, strain gsy2, stronger effect = lower value 0.985 | locus YLR262C, strain YPT6 (second series), stronger effect = lower value 1.01 | locus YLR262C, strain YPT6, stronger effect = lower value 1.04 | locus YLR268W, strain sec22, stronger effect = lower value 1.01 | locus YLR320W, strain mms22, stronger effect = lower value 0.993 | locus YLR330W, strain CHS5, stronger effect = lower value 1.01 | locus YLR342W, strain FKS1 (second series), stronger effect = lower value 1.06 | locus YLR342W, strain FKS1, stronger effect = lower value 0.971 | locus YLR357W, strain rsc2, stronger effect = lower value 0.968 | locus YLR370C, strain arc18, stronger effect = lower value 0.966 | locus YLR371W, strain rom2, stronger effect = lower value 0.971 | locus YLR384C, strain iki3, stronger effect = lower value 0.993 | locus YLR418C, strain cdc73, stronger effect = lower value 1.05 | locus YML016C, strain PPZ1, stronger effect = lower value 1.01 | locus YML032C, strain rad52, stronger effect = lower value 0.997 | locus YML120C, strain ndi1, stronger effect = lower value 0.984 | locus YML124C, strain tub3, stronger effect = lower value 0.998 | locus YMR058W, strain fet3, stronger effect = lower value 0.97 | locus YMR078C, strain ctf18, stronger effect = lower value 0.999 | locus YMR125W, strain sto1, stronger effect = lower value 0.942 | locus YMR129W, stronger effect = lower value 0.974 | locus YMR205C, strain PFK2, stronger effect = lower value 0.934 | locus YMR223W, strain ubp8, stronger effect = lower value 0.987 | locus YMR231W, strain pep5, stronger effect = lower value 0.967 | locus YMR307W, strain GAS1, stronger effect = lower value 1.19 | locus YNL067W, strain RPL9B, stronger effect = lower value 1.05 | locus YNL071W, strain lat1, stronger effect = lower value 0.993 | locus YNL183C, strain NPR1, stronger effect = lower value 0.979 | locus YNL209W, strain ssb2, stronger effect = lower value 0.966 | locus YNL233W, strain BNI4, stronger effect = lower value 1.07 | locus YNL248C, strain rpa49, stronger effect = lower value 1.02 | locus YNL250W, strain rad50, stronger effect = lower value 0.988 | locus YNL271C, strain bni1, stronger effect = lower value 0.988 | locus YNL298W, strain CLA4, stronger effect = lower value 1 | locus YNL307C, strain MCK1, stronger effect = lower value 1 | locus YNL322C, strain KRE1 (second series), stronger effect = lower value 0.971 | locus YNR049C, strain mso1, stronger effect = lower value 0.986 | locus YNR052C, strain pop2, stronger effect = lower value 0.993 | locus YOL006C, strain TOP1, stronger effect = lower value 1.11 | locus YOL012C, strain htz1 1.24 | locus YOL147C, strain pex11, stronger effect = lower value 1.01 | locus YOR001W, strain rrp6, stronger effect = lower value 1.02 | locus YOR061W, strain CKA2, stronger effect = lower value 1.01 | locus YOR069W, strain VPS5, stronger effect = lower value 1 | locus YOR070C, strain gyp1, stronger effect = lower value 0.997 | locus YOR080W, strain dia2, stronger effect = lower value 0.966 | locus YOR083W, strain WHI5, stronger effect = lower value 1.01 | locus YOR106W, strain vam3, stronger effect = lower value 1 | locus YOR136W, strain idh2, stronger effect = lower value 0.995 | locus YOR144C, strain elg1, stronger effect = lower value 1.01 | locus YOR184W, strain ser1, stronger effect = lower value 1.02 | locus YOR231W, strain MKK1, stronger effect = lower value 0.992 | locus YOR265W, strain rbl2, stronger effect = lower value 1.01 | locus YOR270C, strain vph1, stronger effect = lower value 0.974 | locus YOR290C, strain snf2, stronger effect = lower value 0.923 | locus YOR316C, strain cot1, stronger effect = lower value 0.99 | locus YPL051W, strain arl3, stronger effect = lower value 1.01 | locus YPL078C, strain atp4, stronger effect = lower value 0.999 | locus YPL106C, strain sse1, stronger effect = lower value 0.934 | locus YPL240C, strain hsp82, stronger effect = lower value 0.981 | locus YPL256C, strain CLN2, stronger effect = lower value 0.977 | locus YPR119W, strain clb2, stronger effect = lower value 1 | locus YPR141C, strain kar3, stronger effect = lower value 0.986 | locus YPR163C, strain tif3, stronger effect = lower value 0.998 | locus YPR167C, strain met16, stronger effect = lower value 0.999 | strain wtn01, stronger effect = lower value 0.983

From PubChem BioAssay AID1159580 (chemical genetic matrix, 2015)
